MCF10A rereplic: DNA re-replication induction in MCF 10a cells; MCF 10A DNA re-replication, Hoechst nuclear intensity, 48 h; Potency, µM (doses to about 46.1 µM), inactives show at the top dose activity, positive = re-replication, hits mostly activators; 350,000 tested, 2.9% active; AID 624296; note: % of control where 0% means no effect; nearly all actives have a fitted effect of over 50% in size
SW480 rerep: induces DNA re-replication in SW480 colon adenocarcinoma cells; SW480 DNA re-replication, Hoechst DNA content imaging, 48 h; Potency, µM (highest dose often 46.1 µM), without a hit: top-dose re-replication activation, hits mostly activators; 340,000 tested, 1.8% active; note: % of control where 0% means no effect; nearly all actives have a fitted effect of over 55% in size
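Image-based read-out: total Hoechst fluorescence of nuclei (405 nm excitation, 500-530 nm emission), with hits raising the fraction of high-intensity nuclei. SW480 colon cells incubated 48 hr with compounds at 37 C.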
HT1080 IDH1KD tx: toxicity to HT-1080 IDH1 knockdown cells (counter line); HT-1080 IDH1 knockdown viability, ATP luminescence, 48 h; Potency, µM (highest dose often 46.1 µM), inactives show at the highest dose activity, negative = toxicity, usual class: cytotoxic; 360,000 tested, 2% active;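 note: 0% = DMSO wells and -100% = cell-free medium wells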
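Luminescent ATP read-out (CellTiter-Glo, 10 min at room temperature) after 48 h compound exposure at 37 °C gave viability of IDH1-knockdown HT-1080 cells. Activity was normalised to DMSO and cell-free wells, then fitted as concentration-response curves.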
HT1080-NT tox: kills 2HG-producing HT-1080-NT fibrosarcoma cells | HT-1080-NT fibrosarcoma viability, CellTiter-Glo ATP luminescence, 48 h | Potency, µM (doses to about 46.1 µM), inactives show at the highest dose activity, negative = less viability, most hits filed as cytotoxic | 360,000 tested, 1.6% active | AID 686970;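 note: NT is the 2HG producing partner of a matched IDH1 knockdown line; 0% = DMSO-treated cells and -100% = media-only wells without cells; nearly all actives have a fitted effect of over 55% in size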
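Compounds were tested in concentration-response format on HT-1080-NT cells for 48 hours at 37 degrees C. Cell viability came from CellTiter-Glo luminescence; curves were classified by r2, response magnitude and activity.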
KB-3-1 tox: KB-3-1 parental cell cytotoxicity | KB-3-1 viability, CellTiter-Glo ATP luminescence, 72 h | Potency, µM (titrated, usually from 46.1 µM), actives largely listed as cytotoxic | 400,000 tested, 1.4% active; note: % is set by controls: 0 for no effect and ±100 for the full control effect; nearly all actives have a fitted effect of over 60% in size
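Viability of parental KB-3-1 cells, measured by CellTiter-Glo luminescence, followed a 72 h incubation at 37 °C with pinned compounds in phenol-red-free DMEM containing 10% FBS.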
KB-V1 cytotox: kills drug-selected multidrug resistant KB-V1 cells; KB-V1 MDR cells viability, CellTiter-Glo, 72 h; Potency, µM (titrated, usually from 46.1 µM), actives largely listed as cytotoxic; 400,000 tested, 3.4% active; note: % is set by controls: 0 for no effect and ±100 for the full control effect; nearly all actives have a fitted effect of over 60% in size
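In this primary screen, KB-V1 cells overexpressing P-gp are incubated with library compounds (lowest to highest concentration) for 72 h at 37 degrees C before a luminescent ATP viability read.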
An asterisk follows results filed as active; i = inactive; ? = inconclusive; . = no result shown. An excerpt weighted towards active compounds, which were near 8% of everything screened. Calls come from the whole dose curve; as a rule, active = well fitted curve in the direction sought with a large enough effect; inconclusive = small, poorly fitted or top-dose-only effect, or another doubt; inactive = no such curve, though single readings can be large; an effect the other way counts as inactive or inconclusive. Potency is the fitted concentration of half-maximal effect.

SMILES	MCF10A rereplic	SW480 rerep	HT1080 IDH1KD tx	HT1080-NT tox	KB-3-1 tox	KB-V1 cytotox
CN(C)c1ccc(-c2[nH][nH]c(=O)c2NC(=O)c2ccccn2)cc1	.	.	20.6µM*	?	i	i
COc1ccc(NCC(=O)Nc2ccc(Br)cc2F)c(OC)c1	?	6.51µM*	-4.9%	?	i	i
Cc1cc(=O)oc2cc3c(cc12)OCCN3	8.2µM*	?	15.7%	13.8%	i	i
COC(=O)c1cccc(Nc2c(-c3ccc(OC)cc3)nc3nc[nH]n23)c1	.	.	.	.	i	i
O=C1CCCC2=C1C(c1ccc(O)c(O)c1)Nc1ccc3ccccc3c12 (centres undefined)	21.1%	25.6%	?	?	i	?
O=c1c(N2CCN(c3cccc(Cl)c3)CC2)csc2ccccc12	.	.	.	.	i	i
CCOC(=O)CNS(=O)(=O)c1cc(-c2n[nH]c(=O)c3ccccc23)ccc1C	0.4%	2.0%	-2.1%	0.8%	i	i
Cn1c(=O)c(C(=O)NNC(=O)c2cccc(Cl)c2)c(O)c2ccccc21	7.31µM*	9.2µM*	9.2µM*	6.51µM*	i	?
O=C(CSc1nnc(-c2ccccc2)c(-c2ccccc2)n1)NCc1ccco1	18.4µM*	19.2%	?	-29.6%	?	16.4µM*
COc1ccc(Cl)cc1-c1nc(N)nc(NC2CCCCC2)n1	0.3%	-4.4%	0.4%	-0.7%	i	18.4µM*
Cc1[nH]nc2ncc(C(=O)c3cc(F)ccc3O)cc12	3.5%	?	-15.4%	-15.3%	?	8.2µM*
Cc1ccc2nc(Cl)nc(-c3ccccc3)c2c1	3.6%	-3.9%	-20.4%	-15.3%	i	?
O=C(NC1CCCCCC1)C1c2ccccc2C(=O)N1Cc1ccco1 (centres undefined)	-9.4%	-4.9%	9.4%	5.7%	i	20.6µM*
O=C(NC(c1ccc(Cl)cc1)c1ccsc1)C1CCN(Cc2cccc(C(F)(F)F)c2)CC1 (centres undefined)	.	.	-0.3%	3.3%	i	?
CCCc1ncc(CN2CCCC(C(=O)Nc3ccc(-c4cccc(OC)c4)cc3)C2)cn1 (centres undefined)	11.4%	?	?	-34.5%	i	i
CC1=NN(C(=O)c2cc(C)nn2C)C(O)(C(F)(F)F)C1 (centres undefined)	2.9%	0.517µM*	15.3%	6.0%	i	i
COc1cccc(-c2nc(N3CCC(C)CC3)c3ccccc3n2)c1O	23.4%	0.5%	?	?	i	16.4µM*
O=C(CSC(=S)N1CCCC1)c1cc(Br)cc(Br)c1O	18.9%	5.17µM*	-14.9%	16.4µM*	i	i
O=C(CS(=O)(=O)c1cccc2nsnc12)NCc1ccccc1Cl	.	.	.	.	i	i
CCc1nnc2c(N3CCN(c4cccc(C(F)(F)F)c4)CC3)nc3ccccc3n12	.	.	.	.	i	?
C=CC(=O)N1C/C(=C/c2ccc(F)cc2)C(=O)/C(=C\c2ccc(F)cc2)C1	?	1.16µM*	2.91µM*	?	?	i
COc1ccc(CNCCC(c2ccc(F)cc2)c2ccc(OC(C)C)cc2)cc1OC (centres undefined)	?	?	?	23.1µM*	?	?
COC(=O)/C(=C1/Oc2cc(C)oc(=O)c2S1)C(F)(F)F	5.8µM*	11.6µM*	14.6µM*	-17.1%	i	i
CCc1noc(C)c1C(=O)Nc1nc2ccc(F)cc2s1	?	-387.3%	-14.1%	-10.4%	i	i
CCCCn1cnc2cc(NCc3ccccc3Cl)ccc21	.	.	.	.	i	i
O=C(NC1CCCCCC1)c1c2c(nc3ccccc13)CCN(Cc1ccccc1)C2	?	6.7%	16.3%	14.2%	i	i
